Compound activity from PubChem BioAssay.
An excerpt weighted towards active compounds, which were near 9.5% of everything screened.
NS1 inh = influenza NS1 inhibition | Potency, µM (top dose mostly 46.1 µM) | AID 2326 | 270,000 compounds, 0.4% hits; calls by dose curve; further: actives are rising curves; nearly all actives have a fitted effect of over 50% in size
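Read-out: OD600 growth recovery of NS1-expressing budding yeast. Cells grown overnight at 30C in -URA glucose medium, washed, resuspended and diluted 1:100 in 2% galactose assay medium, pH 6.0. Same strain lacking NS1 served as positive control.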
RE007 growth inh = less growth of the S. pombe RE007 Vpr strain | S. pombe RE007 Vpr strain, BacTiter-Glo ATP luminescence, 24 h | Potency, µM (series often up to 92.2 µM), most hits filed as inhibitors | 360,000 compounds, 0.21% hits | AID 651644; active means well fitted falling curve with a large enough effect; inconclusive means small, poorly fitted or top-dose-only effect; inactive means no such curve, though single readings can be large or run the other way; further: nearly all actives have a fitted effect of over 50% in size
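Fission yeast RE007 carrying one integrated HIV-1 vpr copy, seeded at OD 0.01 in PMG+AL medium with 23 nL pinned compound. Grown 24 h at 30 degrees; viability read by BacTiter-Glo luminescence after 5 min.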
Pf growth 48h = inhibits P. falciparum growth in the first generation, 48 h; P. falciparum luciferase growth in erythrocytes, 48 h; Potency, µM (top dose mostly 28.7 µM), most hits filed as inhibitors; 310,000 compounds, 5.9% hits; AID 504832
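Read-out is firefly luciferase luminescence from an integrated reporter in P. falciparum, so falling signal marks reduced parasite growth. Infected erythrocytes were at 2% hematocrit and 0.1% parasitemia (final) in Albumax-supplemented RPMI 1640.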
SARS PLpro yeast = inhibitors of SARS-CoV papain-like protease in yeast; AID 485353; S. cerevisiae expressing SARS-CoV PLpro, growth rescue; Potency, µM (titrated, usually from 32.9 µM), most hits filed as activators; 330,000 compounds, 0.19% hits; calls by dose curve; further: nearly all actives have a fitted effect of over 55% in size
Pf growth 96h = inhibits malaria parasite growth, 96 h; 320,000 compounds, 6.9% hits; P. falciparum luciferase reporter growth, 96 h; AID 504834; Potency, µM (titrated, usually from 28.7 µM), usual class: inhibitors
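96 h incubation, 37 C, 5% CO2, of luciferase-reporter P. falciparum-infected RBCs (2% hematocrit, 0.05% parasitemia final) with test compounds; endpoint luminescence.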
Each line names hits and unclear results; the compound was inactive in the other large screens. Unless noted, the call rests on the fitted dose curve; in most records, active means well fitted inhibition curve with a large enough effect; inconclusive means small, poorly fitted or top-dose-only effect, or another doubt; inactive means no such curve, though single readings can be large or run the other way.

CCC(c1nnnn1CCc1ccccc1)N(Cc1ccco1)Cc1cc2cc(C)cc(C)c2[nH]c1=O (configuration not stated)	Pf growth 48h 12µM
Cc1c(CC(=O)NCC(C)C)c(=O)oc2cc3c(cc12)CCC(C)(C)O3	Pf growth 48h inconclusive
Cc1ccc(C2(c3ccc(C)cc3)NC(=O)N(CC(N)=O)C2=O)cc1	none
Cc1oc2ccc(OC(=O)N(C)C)cc2c1C(=O)OC(C)C	RE007 growth inh inconclusive, Pf growth 48h inconclusive, Pf growth 96h 2.9µM
CC[C@@]12C(=O)N(c3cccc(Cl)c3)C(=O)N1[C@H](c1cccc(C)c1)[C@@H]1C(=O)N(Cc3ccccc3)C(=O)[C@@H]12	Pf growth 48h 4.7µM, Pf growth 96h 5.2µM (no result: NS1 inh)
CCOc1ccc2oc(C(=O)N3CCN(c4ccccn4)CC3)c(C)c2c1	Pf growth 96h 13µM
O=C(O)C1c2ccccc2Cc2ccccc21	none (no result: NS1 inh, Pf growth 48h, SARS PLpro yeast, Pf growth 96h)
C(=N\Nc1nc2ccccc2[nH]1)/c1ccc2c(c1)OCO2	Pf growth 48h 0.47µM, Pf growth 96h inconclusive (no result: NS1 inh)
CCOc1ccc(Oc2ccc(NC(=O)CSc3nncn3C)cc2)cc1	none (no result: NS1 inh)
COc1ccccc1CN(C)C(=O)c1cc(-c2cc(OC)c(OC)c(OC)c2)nc2ccccc12	Pf growth 48h inconclusive, Pf growth 96h inconclusive
Cc1cc(-c2ccc(C(C)C)c(S(=O)(=O)Nc3cc(C)on3)c2)on1	Pf growth 96h 13.1µM
Cc1nn(C)c(C(=O)NNC(=O)NC2CCCCC2)c1Cl	none
COc1ccc(C2=NN(C(=O)CSc3ncccn3)C(c3ccc(OC)cc3)C2)cc1 (configuration not stated)	Pf growth 48h 10µM, Pf growth 96h inconclusive (no result: RE007 growth inh)
CCCC(O)(c1ccc(Cl)cc1)C(CN1CCOCC1)c1ccccc1 (configuration not stated)	Pf growth 96h inconclusive (no result: Pf growth 48h)
CCC[C@@H]1C=C(C(=O)OCC)[C@H](c2ccccc2)N1S(=O)(=O)c1ccc(C)cc1	none (no result: NS1 inh, Pf growth 48h, SARS PLpro yeast, Pf growth 96h)
Cc1cc(C)cc(N/C(N)=N/c2nc(C)cc(C)n2)c1	Pf growth 48h 13.1µM, Pf growth 96h 4.15µM
Cc1cccc(NC(=O)CNC(=O)[C@H]2O[C@@H](n3ccc(=O)[nH]c3=O)[C@H](O)[C@@H]2O)c1C	none (no result: NS1 inh, Pf growth 48h, SARS PLpro yeast, Pf growth 96h)
CCn1cc(C(=O)N[C@H](C(=O)NC(C)(C)CO)C(C)C)c(=O)c2cc3c(cc21)OCO3	Pf growth 48h inconclusive, Pf growth 96h 8.28µM
CSc1nc2ccc(S(=O)(=O)N(C)C)cc2s1	Pf growth 96h 12µM (no result: Pf growth 48h)
O=C(/C=C/c1ccc(OCCCF)cc1)Nc1ccnc(-c2ccncc2)n1	Pf growth 48h 13.1µM, Pf growth 96h 13.1µM (no result: NS1 inh)
CCOC(=O)/C(C#N)=C\c1c(OCC)n(CC)c2ccccc12	Pf growth 48h inconclusive, Pf growth 96h 12µM
CC(=O)N(Cc1ccccc1)C1CC(=O)N(Cc2ccccc2)C1=O (configuration not stated)	none (no result: NS1 inh, Pf growth 48h, SARS PLpro yeast, Pf growth 96h)
O=C(N[C@H]1c2ccccc2C[C@H]1O)[C@H]1O[C@@H](n2ccc(=O)[nH]c2=O)[C@H](O)[C@@H]1O	none (no result: NS1 inh, Pf growth 48h, SARS PLpro yeast, Pf growth 96h)
CC1Cc2ccccc2N1C(=O)CSc1nnc2c(n1)[nH]c1ccc(F)cc12 (configuration not stated)	Pf growth 48h 1.47µM
N#Cc1ccc(NC(=O)Cn2c3[n+](c4ccc(C(F)(F)F)cc42)CCCCC3)cc1	Pf growth 48h 11.7µM, Pf growth 96h 4.65µM
CCN(CC(=O)NC(C)(C)C)Cc1nc2c(Br)cc(Br)cc2c(=O)[nH]1	Pf growth 48h 11.7µM, Pf growth 96h 9.28µM
CC(C)N1CCc2c(sc(NC(=O)c3ccc(C(=O)c4ccccc4)cc3)c2C(N)=O)C1	Pf growth 48h 13µM, Pf growth 96h inconclusive
COc1ccc(-c2nc3n(n2)C(c2cccnc2)C(C(N)=O)=C(C)N3)cc1 (configuration not stated)	Pf growth 96h 12µM
O=C(O)CCCc1ccc2ccccc2c1	none (no result: RE007 growth inh, Pf growth 48h, SARS PLpro yeast, Pf growth 96h)
Cc1ccc2c(C)c(C(=O)N(Cc3ccncc3)CC3CCCO3)oc2c1C (configuration not stated)	none
CC(C)OCCCNC(=O)Cn1ccc2cc(S(=O)(=O)N3CCCCC3)ccc21	Pf growth 48h inconclusive
CC1(C)OC(=O)C(=Cc2ccc(-c3ccc(Cl)c(C(=O)O)c3)o2)C(=O)O1	Pf growth 48h 15µM, Pf growth 96h inconclusive (no result: NS1 inh)
CCN(C(=O)CN1C(=O)COc2ccc(S(=O)(=O)N3CCCCCC3)cc21)c1cccc(C)c1	Pf growth 48h 3.3µM, Pf growth 96h inconclusive
Oc1ccccc1Nc1nc(NCc2ccco2)c2ccccc2n1	Pf growth 48h inconclusive, Pf growth 96h 2.1µM
CC(=O)OCC1OC(n2c(-c3ccc(Cl)cc3)ccc(C#N)c2=S)C(OC(C)=O)C(OC(C)=O)C1OC(C)=O (configuration not stated)	none (no result: NS1 inh, Pf growth 48h, SARS PLpro yeast, Pf growth 96h)
CCN1CCN(c2ccc(S(=O)(=O)N3CCCCC3)cc2NC(=O)/C=C/c2ccc(F)cc2)CC1	Pf growth 48h 10µM, Pf growth 96h inconclusive (no result: NS1 inh)
O=C(c1ccc(COc2ccccc2Br)o1)N1CCN(c2ccccn2)CC1	none
Cc1ccc(Nc2nc(Cl)nc(N(C)C#N)n2)cc1	RE007 growth inh inconclusive, Pf growth 96h 7.4µM
CCCn1cc(CN2CCC(n3nccc3NC(=O)c3ccc4c(c3)OCO4)CC2)c(C)n1	Pf growth 96h 9.3µM
COc1cccc(NC(=O)N2CCCC2C(=O)Nc2cc(C)ccc2OC)c1 (configuration not stated)	none
CCC1=C(OC(=O)N(CC)CC)N2C(=O)OC(=NCCc3c[nH]c4ccccc34)[C@]2(Cc2ccccc2)[C@H]2C1=CC[C@H]1C(=O)N(CC(=O)OC)C(=O)[C@H]12	Pf growth 48h 5.2µM, Pf growth 96h 13µM
CC(C)(C)c1ccc(C(=O)NC2CCN(Cc3ccccc3)CC2)cc1	Pf growth 48h inconclusive, Pf growth 96h 3.3µM
COc1ccc(C2CC(c3ccccc3)n3nc(NC(=O)c4cccs4)nc3N2)cc1 (configuration not stated)	NS1 inh inconclusive, Pf growth 48h inconclusive
Cc1ccc(NC2=C(N3CCCCC3)C(=O)c3ccccc3C2=O)cc1	Pf growth 48h 0.17µM, Pf growth 96h 0.074µM
N/C(=N\N=C\c1ccc(Cl)cc1)N/N=C/c1ccc(Cl)cc1	Pf growth 48h 0.76µM, Pf growth 96h 0.85µM (no result: NS1 inh, RE007 growth inh, SARS PLpro yeast)
COc1cc(NC(=O)c2ccnnc2)cc(C(=O)Nc2cccc(C(F)(F)F)c2)c1	Pf growth 48h 9.3µM, Pf growth 96h 4.1µM
COc1ccc(N(CC(=O)NCc2ccc3c(c2)OCO3)C(=O)c2csnn2)cc1	Pf growth 48h inconclusive, Pf growth 96h inconclusive
